Laboratory results reported in PubChem BioAssay (NCATS).
The source made the active and inactive calls. Entries that show only a call come without a potency. Calls come from the whole dose curve; as a rule, active = well fitted activation curve with a large enough effect; inconclusive = small, poorly fitted or top-dose-only effect; inactive = flat fitted curve, though single readings scatter.

Experiment: Confirmation and Secondary Assay for Modulators of Hemoglobin Beta Chain Splicing at IVS2 654 locus (AID 910);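 note: HeLa cells stably carrying EGFP split by mutant beta-globin IVS2-654 intron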
Details: HeLa EGFP-654 splicing reporter, GFP fluorescence, 48 h; series mostly up to 46.1 µM
Excerpt: NIH Chemical Genomics Center [NCGC] NIH Molecular Libraries Screening Centers Network [MLSCN] MLSCN Grant: 1 X01 MH080684-01 PI Name: Dr. Ryszard Kole NCGC Assay Overview: Modulation of Alternative Splicing as Therapy Abnormal splicing is associated with a number of diseases, including cancer and genetic diseases such as cystic fibrosis, muscular dystrophy and beta-thalassemia. Alteration of disease associated splicing patterns provides a promising target for treatment. […] Mutations in the second intron of the b-globin gene at positions 654 or 705 are clinically relevant and cause mis-splicing which results in an out of frame gene product. […] EGFP-654 HeLa Cells as screen system. HeLa cell lines were stably transfected with a construct in which the EGFP (enhanced green fluorescent protein) cDNA was interrupted by the second intron of the beta-globin gene (IVS2-654). The ISV2 intron contains mutations which cause mis-splicing of EGFP and premature termination of EGFP which results in a nonfluorescent protein product. […] Expression of the transgene was driven by the CMV promoter. We concluded that a low molecular weight compound, which restored correct splicing of intron 2 would also generate functional EGFP protein, resulting in a fluorescent signal. Thus, the HeLa cells that express the EGFP-654 construct can be used for high throughput screening of a chemical library.
NCGC Assay Protocol Summary: Confirmatory Screening. Freshly thawed HeLa EGFP-654 cells were seeded in 5 ul of optimem media (Invitrogen) containing 2 % fetal calf serum (Hyclone) and 1x penicillin/streptomycin (Invitrogen) at a concentration of 500 cells per well in 1536-well plates. Cells were incubated overnight at 37C in 5% CO2. The next day, cells were treated with DMSO, 500 nM antisense ISV2 654 PNA control oligo, or library compound and allowed to grow at 37C in 5% CO2 for 2 days. The PNA oligo blocked the mutation site in the intron and allowed proper (wild type) splicing to occur, resulting in full length EGFP expression and also allowed for optimization of the assay parameters. Plates were read in the Acumen Explorer (TTP Labtech) using 488 nm laser excitation and 500-520 nm emission PMT filter in a 1 x 8 uM capture mode. Fluorescnet objects ranging in size from 5 to 250 uM were measured and the total peak GFP intensity for each well was used for data analysis. Keywords: Thalassemia, beta-thalassemia, beta-globin, EGFP, ISV2 654, ISV2 705, SSO, PNA, antisense, splicing, MLSMR, MLSCN, NIH Roadmap, qHTS, NCGC

| SMILES | Potency |
| --- | --- |
| CCNc1nc(Cl)nc(NC(C)C)n1 | inactive |
| CC1C(=O)OC2CCN3CC=C(COC(=O)[C@](C)(O)[C@]1(C)O)C23 (stereo not given in full) | inactive |
| O=C1NC(=O)C(=O)C(=O)N1 | inactive |
| CN1CC(CNC(=O)OCc2ccccc2)CC2c3cccc4c3c(cn4C)CC21 (stereo not given) | inactive |
| COc1c(CC=C(C)C)c2c(c3oc(=O)c(-c4ccc(O)cc4)c(O)c13)C=CC(C)(C)O2 | inactive |
| CC(C)(O)C1C2OC(=O)C1[C@]1(O)CC3O[C@@]34C(=O)OC2[C@@]14C (stereo not given in full) | inactive |
| N#C/C(=C\c1ccc(O)cc1)C(=O)O | inactive |
| C[C@]12CCC3C(C=CC4=CC(=O)CC[C@]43C)C1CC[C@]2(O)CCC(=O)O (stereo not given in full) | inactive |
| CC1CC(O)[C@]2(O)[C@]13CC(=O)OC[C@@]2(C)[C@@](C)(O)C(=O)C3 (stereo not given in full) | inactive |
| COc1cc(C2c3cc4c(cc3C(O)C3COC(=O)C23)OCO4)cc(OC)c1O (stereo not given) | inactive |
| C/C=C(/C)C(=O)OC1CC[C@]2(C)C3CCC4[C@]5(O)CC(O)[C@]6(O)C(CN7CC(C)CCC7[C@]6(C)O)[C@]5(O)C[C@@]42O[C@]13O (stereo not given in full) | inactive |
| CC1(C)C(=O)C=C[C@@]2(C)C1=C(O)C(=O)[C@@]1(C)C2CC[C@@]2(C)C(c3ccoc3)C[C@H]3O[C@@]321 (stereo not given in full) | inactive |
| COC1=CC2C3Cc4ccc(OC)c(O)c4[C@]2(CCN3C)CC1=O (stereo not given in full) | inactive |
| O=C(O)c1nn(Cc2ccc(Cl)c(Cl)c2)c2ccccc12 | inactive |
| CC1O[C@@H](OC2CC(O)[C@@]3(CO)C4C(O)C[C@@]5(C)C(C6=CC(=O)OC6)CC[C@]5(O)C4CC[C@]3(O)C2)C(O)C(O)C1O (stereo not given in full) | inactive |
| CC(C)Nc1nc(Cl)nc(NC(C)C)n1 | inactive |
| NC(=O)c1ccc(N)nc1 | inactive |
| CC(=O)C1=C(O)C2C3c4c[nH]c5cccc(c45)CC3C(C)(C)N2C1=O (stereo not given) | inactive |
| CCOCN(C(=O)CCl)c1c(C)cccc1CC | inactive |
| ClC1=C(Cl)C2(Cl)C3C4C=CC(C4)C3C1(Cl)C2(Cl)Cl (stereo not given) | inactive |

| SMILES | Potency |
| --- | --- |
| CNC(=O)O/N=C/C(C)(C)SC | inactive |
| C=C1C([C@@]2(C)C(OC(C)=O)CC(=O)O[C@@](C)(COC(C)=O)C2CC(=O)OC)C(OC=O)C(OC(=O)C(OC(C)=O)C(C)CC)[C@]2(C)C(c3ccoc3)CC(=O)C12O (stereo not given in full) | inactive |
| COc1cc2c(cc1OC)[C@@H]1C(=O)c3ccc(O)c(CC=C(C)C)c3OC1CO2 (stereo not given in full) | inactive |
| CC1=CCCC2C1(C)CCC(C)C2(C)CC/C(C)=C/C[n+]1cn(C)c2c(N)ncnc21 (stereo not given) | inactive |
| CN1C2CC3CC1C(O3)C2O (stereo not given) | inactive |
| COc1cc2c(cc1O)CCNC2C (stereo not given) | inactive |
| C[C@@]12CCC(=O)C[C@@H]1CC[C@@H]1[C@@H]2CC[C@]2(C)C(=O)CC[C@@H]12 | inactive |
| CC(=O)OC1CC[C@]2(C)C(CCC3C2CC[C@]2(C)C(C4=CC(=O)OC4)C(OC(C)=O)CC32O)C1 (stereo not given in full) | inactive |
| CCN1C[C@]2(COC)C(O)C[C@H](OC)[C@@]34C5C[C@]6(O)C(OC)C(O)[C@](OC(C)=O)(C5C6OC(=O)c5ccccc5)C(C(OC)C23)C14 (stereo not given in full) | inactive |
| CCC(C)C(=O)O[C@@H]1C[C@@]2(C)C(c3ccoc3)OC(=O)CC23OC2(C)O[C@@]14[C@@]1(C)C(CC(=O)OC)C5(C)CC1(O)C(O)(C5OC(=O)C1(C)OC1C)C(OC(C)=O)[C@@]34O2 (stereo not given in full) | inactive |
| COc1cc2c(c(OC)c1OC)-c1ccc(O)c(=O)cc1C(NC(C)=O)CC2 (stereo not given) | inactive |
| CC(=O)OC1C2C(OC(=O)Cc3ccccc3)C(C)CC2(OC(C)=O)C(=O)/C(C)=C/C2C(CC[C@@]13CO3)C2(C)C (stereo not given in full) | inactive |
| O=C1C=C2C=CC3C[C@@]2(O1)C1CCCCN31 (stereo not given in full) | inactive |
| COc1cc2c(cc1O)CC1c3c(cc(O)c(OC)c3-2)CCN1C (stereo not given) | inactive |
| CC1(C)C(O)CC(O)[C@]2(C)C1CC(O)[C@]1(C)C2CC[C@@]2(C)C(c3ccoc3)OC(=O)C3O[C@]312 (stereo not given in full) | inactive |
| CCC(=O)Nc1ccc(Cl)c(Cl)c1 | inactive |
| COC1C(O)C(C)O[C@H](OC2CC[C@@]3(C=O)C4CC[C@]5(C)C(C6=CC(=O)OC6)CC[C@@]5(O)C4CC[C@@H]3C2)C1O (stereo not given in full) | inactive |
| CC1C(=O)OC2C1CC[C@@]1(C)C=CC(=O)[C@@]3(C)O[C@@]213 (stereo not given in full) | inactive |
| CC1(C)C(O)CC(=O)[C@]2(C)C1CC(=O)[C@]1(C)C2CC[C@@]2(C)C(c3ccoc3)OC(=O)C3O[C@@]321 (stereo not given in full) | inactive |
| O=C1CCCC2C3CC(CN12)C1CCCCN1C3 (stereo not given) | inactive |
